The results in this text go back to PubChem BioAssay (EPA / NIEHS).

Calls of active or inactive are those of the source. Rule for the calls: active = hit-call score of the fitted dose curve at least 0.9, where 1 is the maximum; inactive = score below 0.9.

Sequence of Bile acid receptor (Homo sapiens) (Q96RI1 whole entry, looked up): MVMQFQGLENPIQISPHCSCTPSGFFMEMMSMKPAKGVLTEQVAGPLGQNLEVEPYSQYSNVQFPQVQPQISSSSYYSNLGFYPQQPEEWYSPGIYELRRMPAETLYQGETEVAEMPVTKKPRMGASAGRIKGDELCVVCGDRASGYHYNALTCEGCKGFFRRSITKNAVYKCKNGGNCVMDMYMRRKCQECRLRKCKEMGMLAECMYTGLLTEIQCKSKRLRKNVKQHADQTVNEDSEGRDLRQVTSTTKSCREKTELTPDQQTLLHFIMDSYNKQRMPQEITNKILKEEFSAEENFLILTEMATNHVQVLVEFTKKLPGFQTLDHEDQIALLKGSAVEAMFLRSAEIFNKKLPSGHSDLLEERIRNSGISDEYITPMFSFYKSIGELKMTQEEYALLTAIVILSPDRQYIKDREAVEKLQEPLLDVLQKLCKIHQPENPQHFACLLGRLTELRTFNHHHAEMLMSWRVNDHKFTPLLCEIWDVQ

The assay addresses Bile acid receptor (Homo sapiens) (UniProt Q96RI1). Description: ATG_IR1_CIS: Attagene CIS-FACTORIAL HepG2 Assay for human Nuclear Receptor Subfamily 1 Group H Member 4 (NR1H4), IR1 submotif (AID 2282946). Particulars: IR1 reporter transcription, actives raise or lower the signal. An outline of the steps:
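Transient MRTU transfection, HepG2; 24 h dosing; RNA → RT-PCR → 6-FAM primer extension → HpaI digest → capillary electrophoresis fluorescence. Gain/loss of signal fitted relative to DMSO.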
Take `O=C1O[C@@H]2[C@@H](O)[C@H](O)O[C@@H]2[C@H]1O`: the compound was called inactive. Consider `NCCCN1CCOCC1`, for which the result was inactive. On to `CCCCCCCCCCCCCC(=O)O`, for which the result was inactive.

For `CCCC(=O)C(C)=O`, the compound was classed as inactive. Same read-out and setting: in the case of `COC(=O)c1ccc(C)cc1` it was “inactive”; in that of `CNC(=O)Oc1ccc2c(c1)[C@]1(C)CCN(C)[C@@H]1N2C`, “inactive”; in that of `BrC1CCC(Br)C(Br)CCC(Br)C(Br)CCC1Br` (stereo not drawn), “inactive”. Still for that read-out and setting: in the case of `CC1CCC(C(C)(C)O)CC1` (stereo not drawn) it was “inactive”; in that of `CC1CCC2CC1C2(C)C` (stereo not drawn), “inactive”.

In the case of `CCCC(=O)c1cc(O)c(O)cc1O`, the result was inactive. The same measure, in the same setting: in the case of `COC(=O)C1=C(C)NC(C)=C(C(=O)OCCN(C)Cc2ccccc2)C1c1cccc([N+](=O)[O-])c1` (stereo not drawn) it was “inactive”; in that of `C[Si](O[Si](C)(C)C)O[Si](C)(C)C`, “inactive”; in that of `C=CCOC(=O)CCC1CCCCC1`, “inactive”.

In the case of `O=Cc1ccc(F)cc1`, the call was inactive.

In the case of `O=C(O)CCCCCCCCCCC(=O)O`, the outcome was inactive. Take `CC(CCO)CCc1ccccc1` (stereo not drawn): the compound was called inactive.

Consider `CC1=CCC2C(C1)C2(C)C` (stereo not drawn), for which the call was inactive. For `COC(C(=O)O)c1ccccc1` (stereo not drawn), the compound was called inactive.

As for `OCc1cccnc1`, the call was inactive. Still for that read-out and setting: in the case of `Clc1cccc(Cl)n1` it was “inactive”; in that of `COc1ccc(OC)c(OC)c1`, “inactive”; in that of `CC(C)=CCCC(C)CC=O` (stereo not drawn), “inactive”. Turning to `CC(C)(Oc1ccc(CCNC(=O)c2ccc(Cl)cc2)cc1)C(=O)O`, the result was inactive.

On to `Nc1ccc(F)c([N+](=O)[O-])c1`, for which the call was inactive. Still for that read-out and setting: in the case of `CC(CC(C)(C)C)CC(C)(C)CC(C)(C)C` (stereo not drawn) it was “inactive”. For the compound `Cc1cccc(C)c1C`, the compound was called inactive. The same measure, in the same setting: in the case of `COc1c(Cl)c(Cl)c(Cl)c(Cl)c1Cl` it was “inactive”; in that of `Cc1c(N(C)C)c(=O)n(-c2ccccc2)n1C`, “inactive”; in that of `CC(C)=CCC[C@H](C)CC=O`, “inactive”. One may read the AC50 as the concentration at which the activity in the assay is half-maximal. `O=C1c2ccccc2C(=O)N1SC1CCCCC1`: the AC50 is 142 µM (active).

`CCCCC/C=C/C=C/C=O`: the AC50 is 144 µM (active). For the compound `CCCCNC(=O)NS(=O)(=O)c1ccc(C)cc1`, the compound was classed as inactive. Consider `CC(=O)C(C)=O`, for which the AC50 is 28.8 µM (active).

Regarding `O=C(O)c1snc(Cl)c1Cl`, the outcome was inactive.

With `NCCOCCO`, the compound was classed as inactive. On to `CC(=O)O[C@]1(C(C)=O)CC[C@H]2[C@@H]3C[C@H](C)C4=CC(=O)CC[C@]4(C)[C@H]3CC[C@@]21C`, for which the result was inactive. Consider `COc1cccc(OC)c1`, for which the compound was called inactive. Still for that read-out and setting: in the case of `C=C(C)C(=O)OCCOC(=O)CC(C)=O` it was “inactive”.
